Reference: PubChem BioAssay (Tox21)
Unmarked numbers belong to inactive results. Inconclusive results are not listed. A call without a number means that no potency is given here. Activity calls are given as the source filed them. Unless noted, the call rests on the fitted dose curve; in most records, active means well fitted curve in the direction sought with a large enough effect in the repeat runs; inconclusive means weak or mixed curves; inactive means no such curve, though single readings can be large; an effect the other way counts as inactive or inconclusive.

Assays:
[1] = qHTS assay to identify small molecule antagonists of the estrogen receptor alpha (ER-alpha) signaling pathway using the BG1 cell line in the presence of 0.1 nM 17-beta-estradiol - cell viability counter screen (AID 1259241); further: nearly all actives have a fitted effect of over 40% in size
Outline: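 In this screen, hormone-deprived VM7Luc4E2 cells were seeded at 4,000 per well, dosed with compound and 0.1 nM estradiol final, and incubated 22 hr at 37C and 5% CO2; fluorogenic live-cell protease signal reported viability.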

[2] = qHTS assay to identify small molecule antagonists of the androgen receptor (AR) signaling pathway using the MDA cell line in the presence of 0.5 nM R1881 - cell viability counter screen (AID 1259242); further: nearly all actives have a fitted effect of over 45% in size
Outline: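 Human breast carcinoma MDA-kb2 cells, cultured without CO2, receive compounds alongside 0.5 nM (final) R1881 agonist. After 16 hr at 37C, viability is taken as live-cell protease signal.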

[3] = qHTS assay to identify small molecule HDAC inhibitors (AID 1259364); further: potency means the concentration at half of the fitted maximal effect;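 further: wild-type HCT-116 cells with endogenous class I/II HDAC activity; nearly all actives have a fitted effect of over 45% in size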; on activity change, negative = inhibition: top concentration of the series differs between compounds
Outline: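 After a 2 hr compound incubation (37C, 5% CO2), HCT-116 cells seeded at 1,500/well the day before received HDAC-Glo reagent; signal read as luminescence after 30 min at room temperature.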

[4] = qHTS assay to identify small molecule HDAC inhibitors - cell viability counter screen (AID 1259365); further: series mostly up to about 92 µM; nearly all actives have a fitted effect of over 50% in size
Outline: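 Measured quantity is CellTiter-Glo luminescence from wild-type HCT-116 cells after compound incubation of 2hr at 37C, 5% CO2; reagent developed 30min at room temperature.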

[5] = qHTS assay to identify small molecule agonists of the sonic hedgehog signaling (Shh) pathway - cell viability counter screen (AID 1259366); further: nearly all actives have a fitted effect of over 50% in size
Outline: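 In quantitative high-throughput format, 3T3 Gli1-Luc cells were exposed to compounds for 24hr and multiplexed for viability using CellTiter-Fluor, incubated 1hr at 37C before the fluorescence read.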

[6] = qHTS assay to identify small molecule antagonists of the sonic hedgehog signaling (Shh) pathway - cell viability counter screen (AID 1259367); further: nearly all actives have a fitted effect of over 55% in size
Outline: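 Cytotoxicity was assessed in parallel with Shh reporter activity by measuring live-cell protease fluorescence (CellTiter-Fluor) in NIH/3T3 cells stably carrying Gli1-Luc, treated with compound under conditioned medium stimulation for 23 hr plus 1 hr reagent incubation.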

[7] = qHTS assay to identify small molecule agonists of the sonic hedgehog signaling (Shh) pathway (AID 1259368; calls by dose curve; further: nearly all actives have a fitted effect of over 15% in size; further: potency means the concentration at half of the fitted maximal effect;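 on activity change: NIH/3T3-derived 3T3Gli1-Luc cells carrying a stable Gli1-driven firefly luciferase reporter; series mostly up to about 92 µM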)
Outline: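 Stable NIH/3T3 Gli1-Luc reporter clone; 24 hr cpd exposure after a 4 hr settling period; luminescence endpoint.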

[8] = biological target: Androgen receptor (Homo sapiens) (UniProt P10275); assay: qHTS assay to identify small molecule antagonists of the androgen receptor (AR) signaling pathway using the MDA cell line in the presence of 0.5 nM R1881 (AID 1259243); further: nearly all actives have a fitted effect of over 50% in size
Chain of Androgen receptor (Homo sapiens) (P10275 whole entry, looked up): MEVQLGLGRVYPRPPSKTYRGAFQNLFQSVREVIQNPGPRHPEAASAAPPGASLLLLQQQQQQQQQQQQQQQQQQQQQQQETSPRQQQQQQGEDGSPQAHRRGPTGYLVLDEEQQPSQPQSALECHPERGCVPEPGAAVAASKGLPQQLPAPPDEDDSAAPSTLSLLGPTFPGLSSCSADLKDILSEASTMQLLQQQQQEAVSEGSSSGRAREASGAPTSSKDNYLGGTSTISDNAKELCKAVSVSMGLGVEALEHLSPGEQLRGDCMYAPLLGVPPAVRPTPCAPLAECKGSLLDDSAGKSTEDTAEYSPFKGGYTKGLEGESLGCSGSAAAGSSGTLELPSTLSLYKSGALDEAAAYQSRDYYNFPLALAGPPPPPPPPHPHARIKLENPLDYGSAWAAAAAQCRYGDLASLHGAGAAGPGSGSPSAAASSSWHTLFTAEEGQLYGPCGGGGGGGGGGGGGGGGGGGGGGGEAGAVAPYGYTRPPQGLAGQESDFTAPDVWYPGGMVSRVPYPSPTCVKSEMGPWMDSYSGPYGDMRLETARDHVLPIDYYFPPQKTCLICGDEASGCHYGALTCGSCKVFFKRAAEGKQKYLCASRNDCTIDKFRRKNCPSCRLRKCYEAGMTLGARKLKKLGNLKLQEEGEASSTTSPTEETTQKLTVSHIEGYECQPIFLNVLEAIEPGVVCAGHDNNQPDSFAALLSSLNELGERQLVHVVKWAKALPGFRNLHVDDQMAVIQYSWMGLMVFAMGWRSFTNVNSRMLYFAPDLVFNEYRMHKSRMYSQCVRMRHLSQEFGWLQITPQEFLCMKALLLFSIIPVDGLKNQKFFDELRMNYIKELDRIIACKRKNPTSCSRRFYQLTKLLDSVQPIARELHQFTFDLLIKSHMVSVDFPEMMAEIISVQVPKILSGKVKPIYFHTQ
Outline: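 Cells: MDA-kb2 (MMTV-luc). Stimulus: 0.5 nM R1881. Time: 16 hr, 37C, no CO2. Detection: ONE-Glo luminescence after 30 min at RT.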

[9] = biological target: Estrogen receptor (Homo sapiens) (UniProt P03372); assay: qHTS assay to identify small molecule antagonists of the estrogen receptor alpha (ER-alpha) signaling pathway using the BG1 cell line in the presence of 0.1 nM 17-beta-estradiol (AID 1259244); further: nearly all actives have a fitted effect of over 50% in size
Chain of Estrogen receptor (Homo sapiens) (P03372 whole entry, looked up): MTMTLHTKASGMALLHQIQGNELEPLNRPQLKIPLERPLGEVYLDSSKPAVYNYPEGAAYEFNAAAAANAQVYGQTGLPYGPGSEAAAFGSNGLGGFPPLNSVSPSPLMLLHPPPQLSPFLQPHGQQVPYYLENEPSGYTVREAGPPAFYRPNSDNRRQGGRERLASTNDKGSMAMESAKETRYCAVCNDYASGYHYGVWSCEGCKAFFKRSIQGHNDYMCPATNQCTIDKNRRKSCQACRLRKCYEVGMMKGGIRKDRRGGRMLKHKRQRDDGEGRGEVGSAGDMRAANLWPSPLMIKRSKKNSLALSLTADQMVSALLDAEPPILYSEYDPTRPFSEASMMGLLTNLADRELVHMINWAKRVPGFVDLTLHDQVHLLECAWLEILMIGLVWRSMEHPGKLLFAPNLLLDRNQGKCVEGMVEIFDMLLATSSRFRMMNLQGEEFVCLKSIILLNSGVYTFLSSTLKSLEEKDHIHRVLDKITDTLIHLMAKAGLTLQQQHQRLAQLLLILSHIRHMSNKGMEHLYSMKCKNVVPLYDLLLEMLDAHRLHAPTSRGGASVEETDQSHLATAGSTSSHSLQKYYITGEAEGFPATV
Outline: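 Seeding of stripped-serum-adapted VM7Luc4E2 cells, 24 h attachment, compound transfer, then 0.1 nM final 17beta-estradiol; after 22 h incubation, ONE-Glo reagent and luminescence reading.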

[10] = qHTS assay to identify small molecule phospholipidosis (PLD) inducers (AID 1259344; active means well fitted curve in the direction sought with a large enough effect; an effect the other way counts as inactive or inconclusive)
Outline: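 Cells (HepG2, 900 per well) attach for 4 h, receive LipidTOX Red and compound together, incubate 24 h at 37 C, are fixed 30 min with paraformaldehyde/Hoechst, then imaged at one site per well.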

Cc1ccc(C=O)s1
Potency [1]: inactive
outcome [2]: inactive
Potency [3]: inactive
outcome [4]: inactive
Potency [5]: inactive
Potency [6]: inactive
Potency [7]: inactive

Cc1cc(S(=O)(=O)O)c(N)cc1Cl
outcome [2]: inactive
Potency [8]: inactive
Potency [9]: inactive
Potency [3]: inactive
outcome [4]: inactive
Potency [5]: inactive
Potency [6]: inactive
Potency [7]: inactive

CN(C)CCOc1ccccc1Cc1ccccc1
Potency [1]: inactive
outcome [2]: inactive
Potency [3]: inactive
outcome [4]: inactive
Potency [5]: inactive
Potency [7]: inactive

O=C1CCC(C2CCCCC2)CC1
Potency [1]: inactive
outcome [2]: inactive
Potency [3]: inactive
outcome [4]: inactive
Potency [5]: inactive
Potency [6]: inactive
Potency [7]: inactive

Cc1onc(-c2ccccc2)c1C(=O)Cl
Potency [1]: inactive
outcome [2]: inactive
Potency [3]: inactive
outcome [4]: inactive
Potency [5]: inactive
Potency [6]: inactive
Potency [7]: inactive

COc1cc2c(cc1N)oc1ccccc12
Potency [1]: inactive
outcome [2]: inactive
outcome [4]: inactive
Potency [7]: inactive

OCCN(CCO)c1ccccc1
outcome [2]: inactive
Potency [8]: inactive
Potency [9]: inactive
Potency [3]: inactive
outcome [4]: inactive
Potency [5]: inactive
Potency [6]: inactive
Potency [7]: inactive

COC(=O)/C=C(/C)N
outcome [2]: inactive
Potency [8]: inactive
Potency [9]: inactive
Potency [3]: inactive
outcome [4]: inactive
Potency [5]: inactive
Potency [6]: inactive
Potency [7]: inactive

CC1(C)C(=O)N(Cl)C(=O)N1Br
Potency [1]: inactive
outcome [2]: inactive
Potency [3]: inactive
outcome [4]: inactive
Potency [5]: inactive
Potency [6]: inactive
Potency [7]: inactive

CCOC(=O)CS
Potency [1]: inactive
outcome [2]: inactive
Potency [3]: 25 µM (active)
outcome [4]: inactive
Potency [5]: inactive
Potency [7]: inactive

CCN(CC)C(=O)N(CC)CC
Potency [1]: inactive
outcome [2]: inactive
Potency [3]: inactive
Potency [5]: inactive
Potency [7]: inactive

O=CCCc1ccccc1
Potency [1]: inactive
outcome [2]: inactive
Potency [3]: inactive
outcome [4]: inactive
Potency [5]: inactive
Potency [7]: inactive

C=CC1CO1 (stereo not given)
Potency [1]: inactive
outcome [2]: inactive
Potency [3]: inactive
outcome [4]: inactive
Potency [5]: inactive
Potency [6]: inactive
Potency [7]: inactive

C=CCCC=C
Potency [1]: inactive
outcome [2]: inactive
Potency [3]: inactive
Potency [5]: inactive
Potency [6]: inactive
Potency [7]: inactive

Cc1ccc(C(C)C)cc1O
Potency [1]: inactive
outcome [2]: inactive
Potency [3]: inactive
outcome [4]: inactive
Potency [5]: inactive
Potency [6]: inactive
Potency [7]: inactive

CCCC1CCC(=O)O1 (stereo not given)
Potency [1]: inactive
outcome [2]: inactive
Potency [3]: inactive
Potency [5]: inactive
Potency [6]: inactive
Potency [7]: inactive

COc1cc(Cl)ccc1Cl
Potency [1]: inactive
outcome [2]: inactive
Potency [3]: inactive
outcome [4]: inactive
Potency [5]: inactive
Potency [6]: inactive
Potency [7]: inactive

Nc1ccc(Oc2ccc(N)c(N)c2)cc1
outcome [2]: inactive
Potency [9]: inactive
Potency [3]: 30.6 µM (active)
outcome [4]: inactive
Potency [6]: inactive

C=Cc1ccccc1
outcome [2]: inactive
Potency [9]: inactive
outcome [10]: inactive
Potency [3]: inactive
Potency [5]: inactive
Potency [6]: inactive
Potency [7]: inactive

CCCCNc1cc(C(=O)O)cc(S(N)(=O)=O)c1Oc1ccccc1
outcome [2]: inactive
outcome [10]: inactive
Potency [3]: inactive
outcome [4]: inactive
Potency [5]: inactive
Potency [6]: inactive
Potency [7]: inactive

CC1(C)O[C@@H]2C[C@H]3[C@@H]4CCC5=CC(=O)CC[C@]5(C)[C@@]4(F)[C@@H](O)C[C@]3(C)[C@]2(C(=O)CCl)O1
outcome [2]: inactive
Potency [9]: inactive
outcome [10]: inactive
Potency [3]: inactive
Potency [6]: inactive
Potency [7]: 13.3 µM (active)

C[C@@H]1CN(c2c(F)c(N)c3c(=O)c(C(=O)O)cn(C4CC4)c3c2F)C[C@H](C)N1
viability change, negative = cytotoxic [2]: 0.0147% [at 19 µM]
activity change, negative = inhibition [9]: -0.515% [at 19 µM]
outcome [10]: inactive
activity change, negative = inhibition [3]: -1.07% [at 19 µM]
activity change, negative = cytotoxicity [4]: 4.84% [at 19 µM]
viability change, negative = cytotoxic [5]: 1.22% [at 19 µM]
activity change [7]: -0.971% [at 18.9 µM, stronger effect = higher value]

CCC(=O)O[C@]1(C(=O)SCF)[C@H](C)C[C@H]2[C@@H]3C[C@H](F)C4=CC(=O)C=C[C@]4(C)[C@@]3(F)[C@@H](O)C[C@@]21C
outcome [2]: inactive
Potency [9]: inactive
outcome [10]: inactive
Potency [3]: inactive
outcome [4]: inactive
Potency [5]: inactive
Potency [6]: inactive
Potency [7]: inactive

O=C(CC(=O)C(F)(F)F)c1ccccc1
outcome [2]: inactive
Potency [9]: inactive
Potency [3]: inactive
outcome [4]: inactive
Potency [5]: inactive
Potency [6]: inactive
Potency [7]: inactive

CN(CCCN1c2ccccc2CCc2ccccc21)CC(=O)c1ccc(Cl)cc1
outcome [2]: inactive
Potency [9]: inactive
Potency [3]: inactive
outcome [4]: inactive
Potency [5]: inactive
Potency [6]: inactive
Potency [7]: inactive

NC1=NCC2c3ccccc3Cc3ccccc3N12 (stereo not given)
outcome [2]: inactive
outcome [10]: inactive
Potency [3]: inactive
outcome [4]: inactive
Potency [5]: inactive
Potency [6]: inactive
Potency [7]: inactive

CCCS(=O)c1ccc2nc(NC(=O)OC)[nH]c2c1 (stereo not given)
outcome [2]: inactive
Potency [8]: inactive
Potency [3]: 5.96 µM (active)
outcome [4]: inactive
Potency [5]: inactive
Potency [6]: inactive
Potency [7]: inactive
